# Experimental data reported in PubChem BioAssay (NCI).
# Compounds without any hit were thinned out: in the full panel of roughly 83,000, 20% have a hit.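 Single-dose data. Exposure time 48 hours. Values below 10 considered active.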 A number with no mark means an inactive call. Active and inactive are the calls of the source.
# Key:
# Test in all cases: NCI-60 one-dose screen, 48 h (100 = growth as untreated, 0 = no growth, -100 = all killed)
# Details in all cases: 10 µM unless noted
# NCI-H23 lung = tested on: NCI-H23 lung
# NCI-H226 lung = tested on: NCI-H226 lung
# NCI-H322M lung = tested on: NCI-H322M lung
# HOP-62 NSCLC = tested on: HOP-62 NSCLC
# NCI-H460 lung = tested on: NCI-H460 lung
# HOP-92 NSCLC = tested on: HOP-92 NSCLC
# NCI-H522 lung = tested on: NCI-H522 lung
# A549/ATCC NSCLC = tested on: A549/ATCC NSCLC
# 786-0 renal = tested on: 786-0 renal
# COLO 205 colon = tested on: COLO 205 colon
# DU-145 prostate = tested on: DU-145 prostate
# K-562 leukemia = tested on: K-562 leukemia
# MALME-3M melanoma = tested on: MALME-3M melanoma
# MDA-MB-231 breast = tested on: MDA-MB-231 breast
# RXF 393 renal = tested on: RXF 393 renal
# SF-268 CNS = tested on: SF-268 CNS
# SF-295 CNS = tested on: SF-295 CNS
# SF-539 CNS = tested on: SF-539 CNS
# UACC-257 melanoma = tested on: UACC-257 melanoma
# M14 melanoma = tested on: M14 melanoma
Compound,growth (NCI-H23 lung),growth (NCI-H226 lung),growth (NCI-H322M lung),growth (HOP-62 NSCLC),growth (NCI-H460 lung),growth (HOP-92 NSCLC),growth (NCI-H522 lung),growth (A549/ATCC NSCLC),growth (786-0 renal),growth (COLO 205 colon),growth (DU-145 prostate),growth (K-562 leukemia),growth (MALME-3M melanoma),growth (MDA-MB-231 breast),growth (RXF 393 renal),growth (SF-268 CNS),growth (SF-295 CNS),growth (SF-539 CNS),growth (UACC-257 melanoma),growth (M14 melanoma)
CCOc1ncc([N+](=O)[O-])c(OCC)n1,106%,107%,123%,104%,113%,82.2%,99.9%,98.9%,108%,112%,123%,103%,129%,97.1%,122%,118%,116%,102%,102%,112%
COC12C=C/C(=C(/C(=O)OCc3cncnc3)C(=O)CCCCCCCCC3(OC)C=C/C(=C(/C(=O)OCc4cncnc4)C(=O)CCCCCCCC1)O3)O2,-49.9% (active),-78% (active),-66% (active),9.7% (active),-20.5% (active),-59.7% (active),-33.8% (active),-7.89% (active),-70.7% (active),-30.5% (active),-42.7% (active),-16.8% (active),-70.8% (active),5.88% (active),-74.2% (active),-10.6% (active),-13.8% (active),-27% (active),-12.7% (active),-12.3% (active)
CN1CCN(c2ccc(NC3=CC(=O)c4ncncc4C3=O)cc2)CC1,-43.5% (active),-47.7% (active),10.8%,-87.5% (active),-24.4% (active),-61.7% (active),-56.7% (active),-7.95% (active),-50.5% (active),-69.8% (active),-89.1% (active),-22.1% (active),-98.4% (active),-15.1% (active),-94.8% (active),-46.3% (active),-96.1% (active),-96.1% (active),-81.5% (active),-81.8% (active)
CCN(CC)c1ccc(-c2cc(-c3cc(OC)c(OC)c(OC)c3)nc(N3CCC(O)CC3)c2C#N)cc1,0.411% (active),-36.2% (active),18.1%,17.9%,-32.8% (active),-17.6% (active),-52.3% (active),0.627% (active),-22% (active),-60.9% (active),1.59% (active),2.04% (active),-49.2% (active),-58.7% (active),-13.3% (active),0.835% (active),-62.2% (active),-44.3% (active),-47.5% (active),-56.4% (active)
COc1ccc(C2C3=C(COC3=O)N(CCO)c3cc4c(cc32)OCO4)cc1OC (stereo not given),73.6%,115%,104%,70.6%,95.8%,68.7%,66.2%,90.7%,84%,83.6%,100%,52%,104%,101%,81.4%,91%,62.6%,91.9%,90.6%,68.6%
CS(=O)(=O)Nc1cc(-c2ccc3ncnc(Nc4ccc5c(cnn5Cc5ccccc5F)c4)c3c2)cnc1Cl,41.8%,66.7%,62%,40.3%,59.4%,-21.4% (active),34.3%,71.3%,53.1%,59.4%,51.9%,57.3%,-7.51% (active),36.1%,20.2%,24.3%,60.9%,34.5%,52.9%,39.1%
CNC(=O)Nc1ccc(-c2ccc3ncnc(Nc4cccc(Cl)c4)c3c2)cc1,62.9%,68.4%,7.46% (active),71.4%,77.4%,37.8%,-1.3% (active),41.8%,71.4%,66.3%,44.8%,60.3%,53.5%,65.7%,50.4%,52.2%,59.9%,74.3%,65.7%,63.2%
CC(C)(C)OC(=O)CN1CCc2c(sc3ncnc(N4CCN(c5ccc(F)cc5)CC4)c23)C1,88.2%,73.1%,83.6%,93.2%,88.6%,84%,82%,90.3%,81.8%,86.4%,90.1%,87.7%,90.6%,75.7%,92.2%,81.9%,104%,81.6%,97.7%,98.4%
CC(C)(C)c1ccc(C(=O)N/N=C/c2ccc(O)cc2O)cc1,19.1%,12.1%,26.8%,17.9%,0.52% (active),33.6%,33.4%,11.8%,19.7%,14.7%,24.5%,14.2%,11.9%,35.1%,-4% (active),19.9%,16.6%,11.2%,3.68% (active),-10.3% (active)
CCn1cc(C(=O)O)c(=O)c2cc(F)c(N3CCN(CC(=O)Nc4ccccc4)C(C)C3)c(F)c21 (stereo not given),91.3%,100%,85.7%,101%,99.2%,97%,92.5%,97.9%,92.5%,106%,104%,87.1%,97.9%,87.1%,101%,93.7%,95.3%,99.1%,102%,105%
Cc1ccc2c(/C=C/C(=O)c3cc(CN4CCOCC4)c(O)c4nc(C)ccc34)cc(CN3CCOCC3)c(O)c2n1,-2.24% (active),-13% (active),17%,-7.03% (active),7.83% (active),30.9%,-54.8% (active),11.3%,-31.9% (active),-25.8% (active),-55.9% (active),1.93% (active),42.9%,11.5%,-74.5% (active),13.2%,23%,-29.4% (active),7.95% (active),-20.1% (active)
Fc1cc2[nH]ncc2c2c3c(c(-c4cn[nH]c4C(F)(F)F)nc12)CCCC3,-12.2% (active),6.19% (active),-0.0231% (active),-1.79% (active),2.41% (active),-71% (active),-24.2% (active),2.17% (active),1.39% (active),-45.6% (active),5.47% (active),-34.5% (active),10.5%,7.95% (active),-56.2% (active),0.494% (active),5.61% (active),-66.9% (active),2.49% (active),-2.16% (active)
Cc1cccc(NC(=O)N/C(N)=N/c2nc3ccccc3s2)c1,40.9%,53.7%,47.7%,30.3%,17.6%,62.7%,16%,45.9%,38.6%,16.9%,34.6%,18.1%,50.7%,58.8%,26.3%,54.2%,49.1%,-3.23% (active),55%,16.5%
CCCCCc1ccc(S(=O)(=O)Nc2cc(-c3csc(NC(C)=O)n3)ccc2N2CCN(C)CC2)cc1,65.5%,94.1%,73.2%,83.3%,-11.4% (active),36%,67.3%,55.8%,56.7%,-38.9% (active),75.8%,-32.6% (active),-47.1% (active),51.8%,33.3%,72%,49.9%,61.6%,-21.9% (active),-52.4% (active)
CS(=O)(=O)Nc1cc(-c2ccc3ncnc(Nc4ccc5c(cnn5Cc5ccncc5)c4)c3c2)cnc1Cl,62.2%,92%,76%,43.9%,97.2%,-7.79% (active),46.4%,86%,66.3%,89.2%,78.9%,53.5%,20.8%,43.4%,21.1%,45%,84.5%,50.3%,59.4%,56.2%
